# Compound activity (PubChem)
# p53ts 39C kill – kills p53ts cells at the nonpermissive temperature; H1299-p53A138V viability at 39C, ATP luminescence, 24 h; Potency, µM (titrated, usually from 46.1 µM), most hits filed as cytotoxic; 130,000 compounds, 1.5% hits; AID 902; also: nearly all actives have a fitted effect of over 55% in size
# Luciferase inh – blocks Photinus pyralis firefly luciferase activity | P08659 | purified firefly luciferase, luminescence, 8 min | Potency, µM (titrated, usually from 57.1 µM), hits mostly inhibitors | 72,000 compounds, 2.2% hits; also: nearly all actives have a fitted effect of over 40% in size
# Target sequence (P08659 whole entry, looked up): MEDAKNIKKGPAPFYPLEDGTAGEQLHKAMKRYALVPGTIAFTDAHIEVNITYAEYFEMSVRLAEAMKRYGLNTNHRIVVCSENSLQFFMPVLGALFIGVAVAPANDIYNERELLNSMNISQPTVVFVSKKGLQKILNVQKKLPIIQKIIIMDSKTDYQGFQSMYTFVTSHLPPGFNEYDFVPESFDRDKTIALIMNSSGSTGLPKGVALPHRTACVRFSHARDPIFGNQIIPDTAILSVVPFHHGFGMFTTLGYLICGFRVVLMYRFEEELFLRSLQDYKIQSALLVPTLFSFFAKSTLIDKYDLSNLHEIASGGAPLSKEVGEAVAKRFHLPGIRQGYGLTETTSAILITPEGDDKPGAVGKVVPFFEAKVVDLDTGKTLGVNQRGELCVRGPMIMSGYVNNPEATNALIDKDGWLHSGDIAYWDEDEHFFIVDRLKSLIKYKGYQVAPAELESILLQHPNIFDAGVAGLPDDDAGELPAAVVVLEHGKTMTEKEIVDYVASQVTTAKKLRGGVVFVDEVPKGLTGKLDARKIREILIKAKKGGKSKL
#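 Inhibition of light generation by firefly luciferase from ATP and luciferin was profiled with concentration-response curves per sample, ATP held at 10 uM within the enzyme's linear range. Plates were read by luminescence after an 8-minute ambient incubation.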
# p53ts 32C tox – kills p53ts cells at the permissive temperature. H1299-p53A138V at 32C, ATP luminescence viability, 24 h. Potency, µM (top dose mostly 46.1 µM), actives largely listed as cytotoxic. 130,000 compounds, 0.93% hits; also: nearly all actives have a fitted effect of over 55% in size
#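 H1299-p53 A138V cells (temperature-sensitive p53) exposed 24 h to up to 46 uM compound at 32C, where p53 is wild-type in conformation. Viability read as ATP luminescence and normalised to DMSO and 100 uM tamoxifen. AC50 fitted with the Hill equation.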
# A number is an active result; n = inactive; u = inconclusive; x = no result shown; ! = not active in a repeat; [ ] = another dose, or the depositor's remark. Most compounds without a hit are left out; they make up all but 2.5% or so of the library. Calls follow the shape of the dose curve; as a rule, active = well fitted curve in the direction sought with a large enough effect; inconclusive = small, poorly fitted or top-dose-only effect, or another doubt; inactive = no such curve, though single readings can be large; an effect the other way counts as inactive or inconclusive.
SMILES,p53ts 39C kill,Luciferase inh,p53ts 32C tox
Cc1nc2c(C(=O)NCCc3ccc(Cl)cc3)cnn2c(C)c1Cc1ccc(F)cc1,u,x,n
Cc1sc2ccccc2[n+]1CCC(=O)O,n[9.22 µM],n[11.4 µM],n[9.22 µM]
Cc1ccc(N=Nc2c(O)c(S(=O)(=O)O)cc3cc(S(=O)(=O)O)ccc23)c(C)c1,n[9.22 µM],n[11.4 µM],n[9.22 µM]
Nc1ncnc2c1c(I)cn2C1OC(CO)C(O)C1O (stereo not drawn),n,x,n
CC(C)NC(=O)c1ccccc1-c1nc(-c2ccccc2Cl)no1,n,u,n
Cc1cccc(-n2ncc3c(N4CCCCCC4)ncnc32)c1,4µM,x,u
CCCN(CCC)C(=O)SCC,n,x,n[1.84 µM]
O=C(Nc1cccc(Cl)c1)c1cc(-c2ccc3c(c2)OCCO3)on1,3.98µM,x,u
CC(C)(C)c1ccc(Cn2nnc3c(=O)[nH]c(C4CCCN(C(=O)Cc5cccs5)C4)nc32)cc1 (stereo not drawn),n,n,n
O=C(COC(=O)c1ccccc1NC(=O)c1ccco1)Nc1ccc2c(c1)OCO2,n,n,n
COc1ccc(N2C(=O)CS(=O)(=O)C23C(=O)N(Cc2c(F)cccc2Cl)c2ccccc23)cc1 (stereo not drawn),n,x,n
Cc1csc(SCC(=O)c2cc(C)n(Cc3cccs3)c2C)n1,12.6µM,3.98µM,12.6µM
CCCOC(=O)Nc1ccc(N2CCCCC2)cc1,15.8µM,12.6µM,12.6µM
C/C(CCN1CCCc2nc(C)c(C)cc21)=N\OC[C@@H](O)[C@@H]1O[C@@H]2OC(C)(C)O[C@@H]2[C@H]1O,n[9.22 µM],n[11.4 µM],n[9.22 µM]
COc1cccc(NC(=O)Cn2c(SCC(=O)N3CCOCC3)nc3ccccc32)c1,n,n,n
Cn1ccc2cc(NC(=O)Nc3cccnc3)ccc21,15.8µM,15.8µM,u
O=[N+]([O-])c1ccc(OCCN2CCCCCC2)cc1,n,x,x
Clc1ccccc1-c1cc(NCc2ccccc2)ncn1,n,n[2.29 µM],n
CC(=O)OC(C)C,n,x,n[1.84 µM]
COc1ccc(C(=O)c2ccccc2O)c(O)c1,n,n,n
CCOc1ccccc1NC(=O)c1ccccc1-c1nc(-c2ccccc2OC)no1,n,25µM,n
Cc1c(C(=O)OCC(C)(C)CN(C)C)oc2ccccc12,n,12.6µM,n
Cn1c(=O)c(-c2cc(F)cc(F)c2)nc2cnc(N3CCNCC3)nc21,n,n[11.4 µM],n
CC(C)N(CCC(=O)c1ccc2ccccc2c1)Cc1ccccc1,32µM,n,20µM
O=C(Nc1cccnc1)c1cc2c(ccc3ccccc32)o1,u,3.98µM,n
SMILES,p53ts 39C kill,Luciferase inh,p53ts 32C tox
COc1ccc(S(=O)(=O)Nc2cccc(-c3ccc(N4CCCCCC4)nn3)c2)cc1OC,u,x,n
Cc1cc(C)c2c(N)c(C(=O)Nc3ncc(C)s3)sc2n1,0.794µM,x,1µM
CCOC(=O)CNC(=O)c1sc(NC(=O)c2ccccc2)nc1C,n,x,n
CCOCCO,n,x,n[1.84 µM]
CO[C@@H]1COC(=O)[C@H](C)NC(=O)[C@@H](C)COC(=O)CCC[C@H]1C,n[9.22 µM],n[11.4 µM],n[9.22 µM]
Cc1ccnc(NC(=O)Nc2ccc3c(c2)N(C)C(=O)CS3)c1,n,n,n
O=C(Nc1cccnc1)c1cnn2cccnc12,n,n,n
COc1cc(C(=O)Nc2ccc3c(c2)OCCO3)ccc1-n1cnnn1,n,n,n
CC(=O)c1ccc(S(=O)(=O)Nc2cccc(-c3ccc(N4CCCC4)nn3)c2)cc1,u,x,n
CC(=O)Oc1cc2c(c(C)c1OC(C)=O)CC=C1[C@]3(C)CC[C@]4(C)CC[C@@](C)(C(=O)O)CC4[C@]3(C)CC[C@]12C (stereo partly drawn),n,x,n
CCCn1c(-c2ccc(F)cc2)nc2c(N3CCN(C)CC3)nc(C)nc21,n,x,n
Cc1nc2cc3nc(C)sc3cc2s1,u,15.8µM,u
O=C(Nc1cccc(-c2nc3ncccc3o2)c1)c1cc2ccccc2o1,n,15.8µM,u
COc1ccc(NC(=O)Nc2cc(C)ccc2OC)cc1,u,n,n
CCC(=O)NCCc1nc2cc(NC(=O)c3cccc(Br)c3)ccc2n1C,10µM,x,12.6µM
Nc1nc(Cc2ccccc2)nc(Cc2ccccc2)c1-c1ccccc1,n[9.22 µM],n[11.4 µM],n[9.22 µM]
Cc1ccc(C(=O)/C=C/Nc2ccccc2C(N)=O)o1,13µM,6.3µM,13µM
O=c1c(CCc2ccccc2)nc2cnc(Nc3ccccc3)nc2n1Cc1cccs1,n,n[11.4 µM],n
CN1CCN(CCC=C2c3ccccc3Sc3ccc(S(=O)(=O)N(C)C)cc32)CC1,15.8µM!,n,n
CCCc1[nH]n(-c2nc3ccccc3s2)c(=O)c1C=NCCN1CCOCC1,x,n,x
CCOC(=O)C1CCCN(c2ncnc3c2cnn3-c2cccc(C)c2)C1 (stereo not drawn),n,n,n
O=C(NC1=NCCS1)C1COc2ccccc2O1 (stereo not drawn),12.6µM,2µM,12.6µM
